Assay results published in PubChem BioAssay (Tox21).
“And” between values parts separate entries of the source, which are not always exact repeats. Identical values can stand only once. Records with an inconclusive call do not appear. More than one record can exist for a structure, and the calls need not agree. The source made the active and inactive calls. Unless noted, calls come from the whole dose curve; as a rule, active = well fitted curve in the direction sought with a large enough effect in the repeat runs; inconclusive = weak or mixed curves; inactive = no such curve, though single readings can be large; an effect the other way counts as inactive or inconclusive.

How the values were obtained:
[1] = qHTS assay to identify small molecule agonists of the peroxisome proliferator-activated receptor delta (PPARd) signaling pathway - cell viability counter screen (AID 743211); note: nearly all actives have a fitted effect of over 55% in size
In short: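 qHTS cell viability: PPARd-bla HEK293H; 17 h cpd, 37C; CellTiter-Glo, luminescence at 30 min RT.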

[2] = target: Peroxisome proliferator-activated receptor delta (Homo sapiens) (UniProt Q03181); experiment: qHTS assay to identify small molecule agonists of the peroxisome proliferator-activated receptor delta (PPARd) signaling pathway (AID 743212; calls by dose curve)
In short: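 Quantitative high-throughput agonist screen in a HEK293H beta-lactamase reporter line under UAS control. Compounds in DMSO, at 37 C. Fluorescence read after 2 h with FRET substrate at room temperature.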

[3] = qHTS assay to identify small molecule antagonists of the peroxisome proliferator-activated receptor delta (PPARd) signaling pathway - cell viability counter screen (AID 743213); note: nearly all actives have a fitted effect of over 50% in size
In short: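 HEK293H PPARd UAS-bla cells, 5 h pre-incubation, compound + L165041 300 nM final, 17 h 37 C; B/G FRET substrate 2 h RT; then CellTiter-Glo 30 min RT, luminescence.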

[4] = target: Peroxisome proliferator-activated receptor delta (Homo sapiens) (UniProt Q03181); experiment: qHTS assay to identify small molecule antagonists of the peroxisome proliferator-activated receptor delta (PPARd) signaling pathway (AID 743215; active = well fitted inhibition curve with a large enough effect in the signal ratio in the repeat runs, not every such curve was filed as active; the % refers to the signal ratio;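 note: cells stimulated with agonist L165041 at 300 nM final during compound exposure; series mostly up to about 62 µM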)
In short: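 PPARd UAS-bla HEK293H cells were pre-incubated 5 h at 37 C, then given test compounds in DMSO plus agonist L165041 (300 nM final). After 17 h at 37 C, beta-lactamase FRET substrate was added; fluorescence read after 2 h at room temperature.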

[5] = qHTS assay to identify small molecule agonists of the farnesoid-X-receptor (FXR) signaling pathway - cell viability counter screen (AID 743218); note: nearly all actives have a fitted effect of over 45% in size
In short: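 FXR-UAS-bla HEK 293T cells, plated 5 h at 37 C, were exposed to compounds for 16 h at 37 C. CellTiter-Glo was then added to the same wells as the bla readout; luminescence read after 30 min at room temperature.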

[6] = qHTS assay to identify small molecule antagonists of the farnesoid-X-receptor (FXR) signaling pathway - cell viability counter screen (AID 743221; active = well fitted cell-killing curve with a large enough effect in the repeat runs, not every such curve was filed as active; note: nearly all actives have a fitted effect of over 50% in size)
In short: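 After a 5 h settling period, FXR-bla HEK 293T cells receive compound and chenodeoxycholic acid (50 uM final) and incubate 16 h at 37 C; CellTiter-Glo luminescence, read after 30 min at room temperature, reports cell viability.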

[7] = target: Vitamin D3 receptor (Homo sapiens) (UniProt P11473); experiment: qHTS assay to identify small molecule agonists of the vitamin D receptor (VDR) signaling pathway (AID 743222; calls by dose curve)
In short: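 VDR-bla cells were plated 4 h at 37C/5% CO2, then exposed to compounds in DMSO for 16 h. After LiveBLAzer B/G FRET substrate addition and 2 h at room temperature, beta-lactamase reporter fluorescence was read.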

[8] = target: Vitamin D3 receptor (Homo sapiens) (UniProt P11473); experiment: qHTS assay to identify small molecule antagonists of the vitamin D receptor (VDR) signaling pathway (AID 743223; active = well fitted inhibition curve with a large enough effect in the signal ratio in the repeat runs, not every such curve was filed as active; the % refers to the signal ratio)
In short: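 Reporter line VDR-bla; stimulus 1alpha,25-(OH)2 vitamin D3, 3 nM final; compound co-addition, 16 h 37C/5% CO2; LiveBLAzer B/G substrate 2 h RT; fluorescence intensity.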

[9] = qHTS assay to identify small molecule agonists of the vitamin D receptor (VDR) signaling pathway - cell viability counter screen (AID 743224); note: nearly all actives have a fitted effect of over 50% in size; note: potency is the fitted concentration of half-maximal effect
In short: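 VDR-bla cells were preincubated 4 h at 37C/5% CO2, then exposed to compounds for 16 h. After the 2 h room-temperature bla FRET read, CellTiter-Glo was added to the same wells and luminescence read after 30 min.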

[10] = qHTS assay to identify small molecule antagonists of the vitamin D receptor (VDR) signaling pathway - cell viability counter screen (AID 743225); note: nearly all actives have a fitted effect of over 50% in size
In short: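 Parallel cytotoxicity test: VDR-UAS-bla HEK 293T, 3 nM (final) 1-alpha,25-dihydroxyvitamin D3 with test compound, 16 h, 37C. Endpoint is CellTiter-Glo luminescence in the same wells.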

[11] = qHTS assay to identify small molecule agonists of the NFkB signaling pathway (AID 1159509; active = well fitted curve in the direction sought with a large enough effect in the signal ratio in the repeat runs, not every such curve was filed as active; the % refers to the signal ratio; note: series mostly up to about 61 µM)
In short: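 NFkB-bla ME-180 cells with a beta-lactamase reporter under an NF-kB response element were plated overnight, treated with compounds in DMSO for 5 hr at 37 C, then loaded with FRET substrate for 1.5 hr at room temperature.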

[12] = qHTS assay to identify small molecule agonists of the NFkB signaling pathway - cell viability counter screen (AID 1159515; calls by dose curve; note: series mostly up to about 61 µM; nearly all actives have a fitted effect of over 55% in size)
In short: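 NFkB-bla ME-180 cells, 2,000/well, were plated overnight at 37 C, 5% CO2, then exposed to compounds in DMSO for 5 hr. After the bla FRET read, CellTiter-Glo was added to the same wells; luminescence was read after 30 min at room temperature.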

[13] = qHTS assay to identify small molecule agonists of the endoplasmic reticulum stress response signaling pathway (AID 1159516; active = well fitted activation curve with a large enough effect in the signal ratio in the repeat runs, not every such curve was filed as active; the % refers to the signal ratio)
In short: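 CellSensor ESRE-bla HeLa cells, carrying a beta-lactamase reporter driven by the ER stress response element, were plated overnight and exposed to compounds for 5 hr at 37 C. Reporter activity was read as FRET substrate fluorescence after 2 hr at room temperature.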

[14] = qHTS assay to identify small molecule agonists of the endoplasmic reticulum stress response signaling pathway - cell viability counter screen (AID 1159517; calls by dose curve)
In short: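 Counter-screen wells were identical to the reporter wells. Cells were plated at 1,500 per well and dosed for 5 hr, then read for luminescence 30 min after CellTiter-Glo addition.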

[15] = qHTS assay to identify small molecule antagonists of the retinoid-related orphan receptor gamma (ROR-gamma) signaling pathway - cell viability counter screen (AID 1159520); note: nearly all actives have a fitted effect of over 50% in size
In short: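 Tet-on ROR gamma CHO cells were given compounds for 2 hr, then doxycycline hyclate at 1 uM final, and incubated 16 hr at 37 C. Viability was measured as ATP content by CellTiter-Glo luminescence.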

[16] = target: Nuclear receptor ROR-gamma (Homo sapiens) (UniProt P51449); experiment: qHTS assay to identify small molecule antagonists of the retinoid-related orphan receptor gamma (ROR-gamma) signaling pathway (AID 1159521)
In short: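 Decreased RORE-driven luciferase luminescence indicates antagonism. Tet-on RORγ CHO cells received compound, then 1 uM final doxycycline 2 h later; signal read after 16 h incubation.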

[17] = qHTS assay to identify small molecule agonists of the AP-1 signaling pathway - cell viability counter screen (AID 1159525; calls by dose curve; note: nearly all actives have a fitted effect of over 55% in size)
In short: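 AP-1-bla ME-180 cells in Opti-MEM with 0.5% dialyzed FBS, compound exposure 5 h at 37 C in 15-point titration. Viability read in the same wells as ATP content by CellTiter-Glo luminescence, normalised to tetra-n-octylammonium bromide and DMSO controls.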

[18] = qHTS assay to identify small molecule agonists of the AP-1 signaling pathway (AID 1159526; calls by dose curve; note: potency is the fitted concentration of half-maximal effect)
[19] = target: Bile acid receptor (Homo sapiens) (UniProt Q96RI1); experiment: qHTS assay to identify small molecule antagonists of the farnesoid-X-receptor (FXR) signaling pathway (AID 743217; active = well fitted inhibition curve with a large enough effect in the signal ratio in the repeat runs, not every such curve was filed as active; the % refers to the signal ratio)
In short: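 FXR-UAS-bla HEK 293T cells pre-incubated 5 h at 37 °C, then exposed to compounds with chenodeoxycholic acid (50 uM final) for 16 h at 37 °C. Beta-lactamase reporter read by LiveBLAzer B/G FRET substrate fluorescence after 2 h at room temperature.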

[20] = target: Bile acid receptor (Homo sapiens) (UniProt Q96RI1); experiment: qHTS assay to identify small molecule agonists of the farnesoid-X-receptor (FXR) signaling pathway (AID 743220; active = well fitted activation curve with a large enough effect in the signal ratio in the repeat runs, not every such curve was filed as active; the % refers to the signal ratio)
In short: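 Beta-lactamase reporter under UAS control in GeneBLAzer FXR HEK 293T cells (5000/well) measured with LiveBLAzer FRET substrate after 2 h at room temperature. Compound exposure lasted 16 h at 37C.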

Measured: Potency

Chain of Peroxisome proliferator-activated receptor delta (Homo sapiens) (Q03181 whole entry, looked up): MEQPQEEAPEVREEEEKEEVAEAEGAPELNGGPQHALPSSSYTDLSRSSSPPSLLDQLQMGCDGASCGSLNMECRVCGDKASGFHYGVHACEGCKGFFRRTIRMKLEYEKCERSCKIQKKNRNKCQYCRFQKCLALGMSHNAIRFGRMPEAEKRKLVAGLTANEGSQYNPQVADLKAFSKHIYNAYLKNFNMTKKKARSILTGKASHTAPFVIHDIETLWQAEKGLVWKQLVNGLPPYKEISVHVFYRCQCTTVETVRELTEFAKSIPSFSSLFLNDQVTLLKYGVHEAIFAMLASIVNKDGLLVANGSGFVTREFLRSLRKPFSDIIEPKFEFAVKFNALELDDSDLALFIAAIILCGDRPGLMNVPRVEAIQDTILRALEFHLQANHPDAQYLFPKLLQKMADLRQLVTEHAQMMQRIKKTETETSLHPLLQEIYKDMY
Chain of Bile acid receptor (Homo sapiens) (Q96RI1 whole entry, looked up): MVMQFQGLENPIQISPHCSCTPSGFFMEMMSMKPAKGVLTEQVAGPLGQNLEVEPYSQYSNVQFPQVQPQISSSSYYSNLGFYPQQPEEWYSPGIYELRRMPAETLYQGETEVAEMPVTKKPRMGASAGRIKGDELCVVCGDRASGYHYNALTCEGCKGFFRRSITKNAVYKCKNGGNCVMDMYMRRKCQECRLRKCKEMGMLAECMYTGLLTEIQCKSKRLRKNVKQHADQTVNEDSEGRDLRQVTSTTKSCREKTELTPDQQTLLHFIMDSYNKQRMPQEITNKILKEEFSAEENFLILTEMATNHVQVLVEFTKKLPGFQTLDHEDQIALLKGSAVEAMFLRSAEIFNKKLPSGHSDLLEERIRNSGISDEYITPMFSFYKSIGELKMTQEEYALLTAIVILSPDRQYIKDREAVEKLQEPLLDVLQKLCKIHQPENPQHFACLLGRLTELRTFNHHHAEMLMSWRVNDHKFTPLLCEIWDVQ
Chain of Vitamin D3 receptor (Homo sapiens) (P11473 whole entry, looked up): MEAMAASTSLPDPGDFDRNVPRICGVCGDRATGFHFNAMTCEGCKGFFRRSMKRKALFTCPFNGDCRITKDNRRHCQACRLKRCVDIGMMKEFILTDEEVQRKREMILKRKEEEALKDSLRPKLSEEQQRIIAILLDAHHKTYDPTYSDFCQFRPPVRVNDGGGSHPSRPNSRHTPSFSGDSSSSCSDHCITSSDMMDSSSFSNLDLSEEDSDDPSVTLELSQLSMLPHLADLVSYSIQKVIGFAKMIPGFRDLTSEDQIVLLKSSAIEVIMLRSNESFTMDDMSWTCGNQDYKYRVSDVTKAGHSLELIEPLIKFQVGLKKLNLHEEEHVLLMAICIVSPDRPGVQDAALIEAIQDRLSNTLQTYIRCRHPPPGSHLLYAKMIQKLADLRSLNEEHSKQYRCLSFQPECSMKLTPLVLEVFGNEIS

O=C/C=C/c1ccccc1
not listed: [19] | [20]
inactive: all other assays above

FC(F)(F)c1ccc(Cl)cc1
inactive: all assays above

Cc1cccc(C)c1NC(=O)CN1CCCC1=O
not listed: [7] | [8]
inactive: all other assays above

Cl[C@H]1OCCO[C@@H]1Cl
not listed: [7] | [8]
inactive: all other assays above

CNc1cnn(-c2cccc(C(F)(F)F)c2)c(=O)c1Cl
inactive: all assays above

CC[N+](=O)[O-]
not listed: [19] | [20]
inactive: all other assays above

OCC(O)CCl (stereo not given)
not listed: [10] | [19] | [20]
inactive: all other assays above

Clc1cnc(Oc2ccc(Oc3ncc(Cl)cc3Cl)cc2)c(Cl)c1
not listed: [5]
inactive: all other assays above

C=CC(=O)OCCCCCC(C)C
inactive: all assays above

CC(=O)/C=C/c1ccccc1
not listed: [19] | [20]
inactive: all other assays above

CCNc1nc(Cl)nc(NC(C)C)n1
not listed: [19] | [20]
inactive: all other assays above

O=[N+]([O-])c1ccc(Cl)c(Cl)c1
inactive: all assays above

[N-]=[N+]=CC(=O)OC[C@H](N)C(=O)O
inactive: all assays above

Cc1cccc(C)c1N
not listed: [7] | [8]
inactive: all other assays above

CNC(=O)Oc1cccc2ccccc12
inactive: all assays above

Cc1cc(O)ccc1Cl
inactive: all assays above

OCc1ccco1
inactive: all assays above

Nc1nc(N)nc(NC2CC2)n1
inactive and 43.6 µM (active): [9]
not listed: [7] | [8]
inactive: all other assays above

Sc1ccccc1
49.7 µM (active) and inactive: [18]
not listed: [19] | [20]
inactive: all other assays above

CSc1nnc(C(C)(C)C)c(=O)n1N
inactive: all assays above

CNC(=O)O/N=C/C(C)(C)S(C)=O (stereo not given)
inactive: all assays above

COC(=O)Nc1cccc(OC(=O)Nc2cccc(C)c2)c1
not listed: [7] | [8]
inactive: all other assays above

Nc1cccc(Cl)c1
inactive: all assays above

CCSC(=O)N1CCCCCC1
not listed: [19] | [20]
inactive: all other assays above

O=S(=O)(O)OOS(=O)(=O)O
not listed: [19] | [20]
inactive: all other assays above

CC(=O)C1CCOC1=O (stereo not given)
inactive: all assays above

CCOc1ccc(N)cc1
inactive: all assays above

CC(C)c1cccc(C(C)C)c1O
not listed: [19] | [20]
inactive: all other assays above

C[C@H]1C(=O)O[C@@H]2CCN3CC=C(COC(=O)[C@](C)(O)[C@]1(C)O)[C@H]23
inactive: all assays above

ClCCOCCCl
not listed: [7] | [8]
inactive: all other assays above

CCCOC(=O)c1ccccc1C(=O)OCCC
not listed: [3] | [7] | [8]
inactive: all other assays above
